Reference: PubChem BioAssay (NCATS)
Records with an inconclusive call do not appear. Entries that show only a call come without a potency. Active and inactive are the calls of the source. Calls come from the whole dose curve; as a rule, active = well fitted curve in the direction sought with a large enough effect; inconclusive = small, poorly fitted or top-dose-only effect, or another doubt; inactive = no such curve, though single readings can be large; an effect the other way counts as inactive or inconclusive.

Key:
[1] = qHTS of pediatric cancer cell lines to identify multiple opportunities for drug repurposing: Confirmatory screen for MG 63 (6-TG R) cells (AID 1347119); conditions: MG-63 (6-TG resistant) osteosarcoma viability; series mostly up to 45.9 µM; note: nearly all actives have a fitted effect of over 55% in size; note: potency is the fitted concentration of half-maximal effect
Summary of the method: (§1)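 Cells (500-1,000/well) rested 5 h, then received compounds for 48 h; metabolically active cells were measured by CellTiter-Glo luminescence. Final concentrations spanned up to 46 µM (MIPE, 11-point) or 0.59 nM-46 µM (NPC, 8-point) in primary screens, 11-point in follow-ups.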

[2] = qHTS of pediatric cancer cell lines to identify multiple opportunities for drug repurposing: Confirmatory screen for control Hh wild type fibroblast cells (AID 1347121); conditions: viability qHTS; series mostly up to 45.9 µM; note: nearly all actives have a fitted effect of over 70% in size; note: potency is the fitted concentration of half-maximal effect
Summary of the method: as §1

[3] = qHTS of pediatric cancer cell lines to identify multiple opportunities for drug repurposing: Confirmatory screen for U-2 OS cells (AID 1347122); conditions: U-2 OS osteosarcoma cell viability; series mostly up to 45.9 µM; note: nearly all actives have a fitted effect of over 65% in size; note: potency is the fitted concentration of half-maximal effect
Summary of the method: as §1

[4] = qHTS of pediatric cancer cell lines to identify multiple opportunities for drug repurposing: Confirmatory screen for Rh41 cells (AID 1347123); conditions: Rh41 rhabdomyosarcoma cells, viability/cytotoxicity qHTS; series mostly up to 45.9 µM; note: nearly all actives have a fitted effect of over 60% in size; note: potency is the fitted concentration of half-maximal effect
Summary of the method: as §1

[5] = qHTS of pediatric cancer cell lines to identify multiple opportunities for drug repurposing: Confirmatory screen for RD cells (AID 1347124); conditions: RD rhabdomyosarcoma cell viability; series mostly up to 45.9 µM;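 note: cells exposed to compound for 48 h before viability readout; nearly all actives have a fitted effect of over 65% in size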; note: potency is the fitted concentration of half-maximal effect
Summary of the method: as §1

[6] = qHTS of pediatric cancer cell lines to identify multiple opportunities for drug repurposing: Confirmatory screen for SK-N-SH cells (AID 1347129); conditions: SK-N-SH neuroblastoma cell viability; series mostly up to 46.1 µM;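 note: cells exposed to compound for 48 h before viability read; nearly all actives have a fitted effect of over 60% in size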; note: potency is the fitted concentration of half-maximal effect
Summary of the method: as §1

[7] = test system: Zika virus NS2B-NS3 protease; assay: Primary screen GU AMC qHTS for Zika virus inhibitors (AID 1347154); conditions: Zika NS2B-NS3 unlinked protease, AMC fluorogenic substrate; series mostly up to 54.1 µM; note: nearly all actives have a fitted effect of over 70% in size
Summary of the method: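 Fluorogenic AMC-substrate cleavage by noncovalent NS2B-NS3 protease complex (25 nM, pH 8.0 Tris buffer with Tween 20) followed for 15 minutes at room temperature (~20% conversion). Percent inhibition from ex340/em450 signal change, fitted by 4-parameter Hill equation.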

[8] = qHTS of pediatric cancer cell lines to identify multiple opportunities for drug repurposing: Confirmatory screen for BT-37 cells (AID 1347117); conditions: BT-37 pediatric cancer cells, viability; series mostly up to 45.9 µM;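 note: potency is the fitted concentration of half-maximal effect; viability measured after 48 h of compound exposure; nearly all actives have a fitted effect of over 55% in size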
Summary of the method: as §1

[9] = qHTS of pediatric cancer cell lines to identify multiple opportunities for drug repurposing: Confirmatory screen for TC32 cells (AID 1347118); conditions: TC32 Ewing sarcoma cells viability qHTS; series mostly up to 45.9 µM;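 note: potency is the fitted concentration of half-maximal effect; cells exposed to compound for 48 h before the read; nearly all actives have a fitted effect of over 65% in size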
Summary of the method: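 Luminescent CellTiter-Glo read-out of metabolically active TC32 cells after 48 h compound exposure. Primary: MIPE 11-point, 0.78 nM–46 µM; NPC 8-point, 0.59 nM–46 µM. Confirmatory: 11-point dilutions.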

[10] = qHTS of pediatric cancer cell lines to identify multiple opportunities for drug repurposing: Confirmatory screen for Saos-2 cells (AID 1347127); conditions: Saos-2 osteosarcoma cell viability; series mostly up to 45.9 µM; note: nearly all actives have a fitted effect of over 60% in size; note: potency is the fitted concentration of half-maximal effect
Summary of the method: as §1

[11] = qHTS of pediatric cancer cell lines to identify multiple opportunities for drug repurposing: Confirmatory screen for OHS-50 cells (AID 1347128); conditions: OHS-50 osteosarcoma cells viability; series mostly up to 45.9 µM;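 note: compound exposure lasted 48 h at 37 degrees C; nearly all actives have a fitted effect of over 55% in size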; note: potency is the fitted concentration of half-maximal effect
Summary of the method: as §1

[12] = test system: Zika virus NS2B-NS3 protease (unlinked complex); assay: Primary screen GU Rhodamine qHTS for Zika virus inhibitors: Unlinked NS2B-NS3 protease assay (AID 1347159); conditions: Recombinant ZIKV NS2B-NS3 protease, Rhodamine110 substrate fluorescence; series mostly up to 107 µM; note: nearly all actives have a fitted effect of over 60% in size
Summary of the method: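 Buffer 10 mM Tris-HCl pH 8.0, 0.01% Tween 20. Unlinked protease 25 nM; compound preincubation 15 min, RT, protected from light. Substrate Rhod110, 1.5 microM; ~15% conversion in 15 min.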

[13] = test system: Zika virus NS2B-NS3 protease (linked construct); assay: Primary screen NINDS Rhodamine qHTS for Zika virus inhibitors (AID 1347160); conditions: purified NS2B-NS3 protease, Rhodamine110 substrate fluorescence; series mostly up to 57.1 µM; note: nearly all actives have a fitted effect of over 55% in size
Summary of the method: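 Aprotinin served as in-plate control. Conditions: 25 nM linked NS2B-NS3, pH 8.0 Tris buffer, titrated compounds, 15 min preincubation and 15 min reaction with 1.5 microM Rhod110 substrate at room temperature.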

[14] = target: N-terminal Xaa-Pro-Lys N-methyltransferase 1 (Homo sapiens) (UniProt Q9BV86); assay: qHTS Assay for Inhibitors of N-terminal methyltransferase 1 (NTMT1): LOPAC validation of the NTMT1 SAHH-coupled ThioGlo3 Assay (AID 1347143); conditions: recombinant NTMT1, SAHH-coupled ThioGlo3 fluorescence; series mostly up to 114 µM;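 note: SAH from peptide methylation measured as thiol fluorescence via SAHH coupling and ThioGlo3; nearly all actives have a fitted effect of over 70% in size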; note: potency is the fitted concentration of half-maximal effect
Summary of the method: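 NTMT1 125nM + cpds (various conc.), 1 min RT; add SAM 100uM/SAHH 10uM/ThioGlo3 15uM (addition mix). SAHH-coupled thiol detection, Ex340/Em450, t0 and 30 min RT; signal normalized to background. LOPAC 1280-cpd pilot.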

[15] = test system: Zika virus NS2B-NS3 protease (unlinked); assay: Optimization of GU AMC qHTS for Zika virus inhibitors: Unlinked NS2B-NS3 protease assay (AID 1347151); conditions: recombinant ZIKV NS2B-NS3 protease, fluorogenic AMC substrate; series mostly up to 52.5 µM; note: nearly all actives have a fitted effect of over 80% in size; note: potency is the fitted concentration of half-maximal effect
Summary of the method: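 Noncovalent NS2B hydrophilic domain–NS3 protease complex (25 nM final) in 10 mM Tris-HCl pH 8.0, 0.01% Tween 20; AMC substrate, room temperature 15 min (~20% conversion); fluorescence change normalized, 4-parameter Hill fit.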

Furin (Homo sapiens) = Furin (Homo sapiens) (UniProt P09958); assay: Furin counterscreen qHTS for Zika virus inhibitors (AID 1347149); conditions: furin enzymatic counterscreen, fluorogenic substrate; series mostly up to 57.5 µM;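 note: purified recombinant full-length human furin enzyme at 5 nM; fluorescence gain from furin cutting a BOC-RVRR-AMC peptide substrate over 15 min; top concentration of the series differs between compounds; nearly all actives have a fitted effect of over 70% in size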
Summary of the method: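 Counterscreen measures cleavage of 2 microM BOC-RVRR-AMC, below its ~15 microM Km, by 5 nM full-length human furin at pH 7.0 after a 15-min compound preincubation. Inhibition derives from the 15-min fluorescence increase at 37C.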

[16] = test system: Zika virus NS2B-NS3 protease (linked construct); assay: Confirmatory screen NINDS AMC qHTS for Zika virus inhibitors (AID 1347152); conditions: Purified linked NS2B-NS3, AMC substrate fluorescence; series mostly up to 56.6 µM
Summary of the method: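 Linked NS2B-NS3 protease, 1 nM, in 10 mM Tris-HCl pH 8.0, 0.01% Tween 20; compounds preincubated 15 min at room temperature. Nle-KRR-AMC 10 microM (Km 18.3 µM); 15-min fluorescence change (340/450 nm) fitted to 4-parameter Hill.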

[17] = test system: Zika virus NS2B-NS3 protease (unlinked complex); assay: Confirmatory screen GU AMC qHTS for Zika virus inhibitors (AID 1347153); conditions: Recombinant NS2B-NS3 protease, AMC substrate fluorescence; series mostly up to 57.1 µM; note: nearly all actives have a fitted effect of over 70% in size
Summary of the method: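 Noncovalent NS2B hydrophilic domain/NS3 protease complex (25 nM) in 10 mM Tris-HCl pH 8.0, 0.01% Tween 20 was preincubated 15 min at room temperature with compounds. Then 10 µM AMC substrate (Km 18.3 µM) was added; fluorescence was read over 15 min and fitted to a 4-parameter Hill equation.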

Chain of N-terminal Xaa-Pro-Lys N-methyltransferase 1 (Homo sapiens) (Q9BV86 whole entry, looked up): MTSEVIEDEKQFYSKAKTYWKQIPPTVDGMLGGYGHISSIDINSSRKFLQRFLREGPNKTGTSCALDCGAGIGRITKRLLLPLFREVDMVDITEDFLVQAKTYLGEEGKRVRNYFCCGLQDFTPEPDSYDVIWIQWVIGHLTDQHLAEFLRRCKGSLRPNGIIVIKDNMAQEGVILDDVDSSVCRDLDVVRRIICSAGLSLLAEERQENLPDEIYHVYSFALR
Chain of Furin (Homo sapiens) (P09958 whole entry, looked up): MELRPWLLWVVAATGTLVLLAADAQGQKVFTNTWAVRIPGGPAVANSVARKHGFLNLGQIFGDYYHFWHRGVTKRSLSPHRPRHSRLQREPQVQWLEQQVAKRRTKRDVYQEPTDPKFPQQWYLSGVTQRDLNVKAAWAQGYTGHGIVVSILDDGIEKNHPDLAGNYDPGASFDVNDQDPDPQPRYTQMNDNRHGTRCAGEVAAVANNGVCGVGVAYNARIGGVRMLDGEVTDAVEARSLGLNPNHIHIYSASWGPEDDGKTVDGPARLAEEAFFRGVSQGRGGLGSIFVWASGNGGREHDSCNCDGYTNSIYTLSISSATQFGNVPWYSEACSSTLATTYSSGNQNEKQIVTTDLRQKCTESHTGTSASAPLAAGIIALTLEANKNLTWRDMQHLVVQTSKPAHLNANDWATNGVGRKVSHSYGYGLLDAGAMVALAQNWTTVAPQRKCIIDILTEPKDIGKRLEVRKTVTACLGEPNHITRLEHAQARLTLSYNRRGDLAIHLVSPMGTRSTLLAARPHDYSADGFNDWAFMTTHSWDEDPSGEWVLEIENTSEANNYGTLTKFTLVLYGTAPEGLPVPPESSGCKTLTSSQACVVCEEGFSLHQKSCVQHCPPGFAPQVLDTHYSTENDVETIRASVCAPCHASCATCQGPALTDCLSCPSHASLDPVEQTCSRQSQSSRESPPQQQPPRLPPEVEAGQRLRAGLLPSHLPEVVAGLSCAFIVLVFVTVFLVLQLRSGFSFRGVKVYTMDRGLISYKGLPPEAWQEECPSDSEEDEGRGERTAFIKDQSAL

## CCCN1CCO[C@@H]2c3cc(O)ccc3OC[C@@H]21
[1]
  Potency: inactive
[2]
  Potency: inactive
[3]
  Potency: inactive
[4]
  Potency: inactive
[5]
  Potency: inactive
[6]
  Potency: inactive
[7]
  Potency: inactive

## COc1ccc2c(c1)CN(C)CC2c1ccc(Cl)c(Cl)c1 (configuration not stated)
[8]
  Potency: 23300 nM (active)
[9]
  Potency: 6.57 µM (active)
[2]
  Potency: inactive
[3]
  Potency: 20.8 µM (active)
[4]
  Potency: 18.5 µM (active)
[10]
  Potency: 23.3 µM (active)
[11]
  Potency: 23.3 µM (active)
[7]
  Potency: inactive

## Cc1ccccc1-n1c(Cn2ncc3c(N)ncnc32)nc2cccc(C)c2c1=O
[8]
  Potency: 293 nM (active)
[9]
  Potency: 1.85 µM (active)
[2]
  Potency: inactive
[3]
  Potency: inactive
[4]
  Potency: inactive
[11]
  Potency: 23.3 µM (active)
[6]
  Potency: inactive
[12]
  Potency: inactive
[13]
  Potency: inactive

## C[C@]12Cc3cn[nH]c3C[C@@H]1CC[C@@H]1[C@H]2CC[C@@]2(C)[C@H]1CC[C@]2(C)O
[1]
  Potency: inactive
[2]
  Potency: inactive
[3]
  Potency: inactive
[4]
  Potency: inactive
[11]
  Potency: inactive
[6]
  Potency: inactive
[7]
  Potency: inactive

## CC[C@H]1C=CC=CC[C@@H](C)[C@H](O)[C@@](C)(O)C(=O)[C@@H](C)[C@H](O)[C@@H](C)C(=O)[C@@H](C)[C@H](O)[C@@H](C)C=CC(=O)O[C@@H]2[C@@H](C)[C@H](CC1)O[C@]1(CC[C@H](C)[C@H](C[C@@H](C)O)O1)[C@H]2C
[8]
  Potency: 58.5 nM (active)
[9]
  Potency: 1.85 µM (active)
[1]
  Potency: 117 nM (active)
[2]
  Potency: 117 nM (active)
[3]
  Potency: 0.0046 µM (active)
[5]
  Potency: 4140 nM (active)
[11]
  Potency: inactive
[7]
  Potency: inactive

## CC(=Cc1csc(C)n1)[C@@H]1C[C@H]2O[C@@H]2CCC[C@H](C)[C@@H](O)[C@@H](C)C(=O)C(C)(C)[C@@H](O)CC(=O)O1
[9]
  Potency: 0.0147 µM (active)
[1]
  Potency: 16.5 nM (active)
[2]
  Potency: inactive
[4]
  Potency: 0.0369 µM (active)
[5]
  Potency: 46.5 nM (active)
[10]
  Potency: 0.0293 µM (active)
[11]
  Potency: 0.0329 µM (active)
[7]
  Potency: inactive

## C[C@@]12OC(=O)[C@]1([C@@H](O)[C@@H]1C=CCCC1)NC(=O)[C@H]2CCCl
[1]
  Potency: 293 nM (active)
[2]
  Potency: 4140 nM (active)
[3]
  Potency: 0.329 µM (active)
[4]
  Potency: 0.329 µM (active)
[5]
  Potency: 737 nM (active)
[10]
  Potency: 1.17 µM (active)
[6]
  Potency: 2.35 µM (active)
[7]
  Potency: inactive

## O=C(O)Cc1cnc[nH]1
[14]
  Potency: inactive
[15]
  Potency: inactive

## CN1C2CCC1CC(OC(=O)c1cc(Cl)cc(Cl)c1)C2 (configuration not stated)
[14]
  Potency: inactive
[15]
  Potency: inactive

## NC(=NCCC[C@H](N)C(=O)O)N[N+](=O)[O-]
[14]
  Potency: inactive
[15]
  Potency: inactive

## C=CCN1CC[C@]23CCCCC2[C@H]1Cc1ccc(O)cc13 (some centres not stated)
[14]
  Potency: inactive
Furin (Homo sapiens)
  Potency: inactive
[15]
  Potency: inactive

## O=C(O)CC[N+](=O)[O-]
[14]
  Potency: inactive
[15]
  Potency: inactive

## C#CCOC(=O)C1=CCCN(C)C1
[14]
  Potency: inactive
[15]
  Potency: inactive

## CCCN(CCC)C1CCc2ccc(O)cc2C1 (configuration not stated)
[14]
  Potency: inactive
[15]
  Potency: inactive
[7]
  Potency: inactive

## Cc1c(N)nc([C@H](CC(N)=O)NC[C@@H](N)C(N)=O)nc1C(=O)N[C@H](C(=O)N[C@@H](C)[C@H](O)[C@@H](C)C(=O)N[C@@H](C(=O)NCCc1nc(-c2nc(C(=O)NCCC[S+](C)C)cs2)cs1)[C@@H](C)O)C(O[C@H]1O[C@H](CO)[C@H](O)[C@@H](O)[C@@H]1O[C@H]1O[C@H](CO)[C@@H](O)[C@H](OC(N)=O)[C@H]1O)c1cnc[nH]1 (some centres not stated)
[2]
  Potency: inactive
[3]
  Potency: inactive
[4]
  Potency: inactive
[10]
  Potency: inactive
[11]
  Potency: inactive
[7]
  Potency: inactive

## c1ccc(C2(c3ccccc3)CC2C2=NCCN2)cc1 (configuration not stated)
[14]
  Potency: inactive
[15]
  Potency: inactive

## CC[C@@H]1C(=O)OC[C@@H]1Cc1cncn1C
[14]
  Potency: inactive

## CC(C)NC(C)Cc1ccc(I)cc1 (configuration not stated)
[14]
  Potency: inactive
[15]
  Potency: inactive

## Cn1cnc(CCN)c1
[14]
  Potency: inactive
[15]
  Potency: inactive

## CCCCc1ccc(C(=O)O)nc1
[14]
  Potency: inactive
[15]
  Potency: inactive

## COc1cc(C(O)CN)ccc1O (configuration not stated)
[14]
  Potency: inactive
[15]
  Potency: inactive

## C[N+]1(C)C2CC(OC(=O)[C@H](CO)c3ccccc3)CC1C1OC12 (some centres not stated)
[14]
  Potency: inactive

## CC(C)Oc1cccnc1N(C)C1CCN(Cc2ccccc2)CC1
[14]
  Potency: 56.2 µM (active)
[15]
  Potency: 29.9 µM (active)
[16]
  Potency: inactive
[17]
  outcome: inactive

## NC(CP(=O)(O)O)C(=O)O (configuration not stated)
[14]
  Potency: inactive
[15]
  Potency: inactive

## NC(=O)CN1CC(O)CC1=O (configuration not stated)
[14]
  Potency: inactive
[15]
  Potency: inactive

## NCc1cc(=O)[nH]o1
[14]
  Potency: inactive
[15]
  Potency: inactive
[7]
  Potency: inactive

## NC1CCc2cc(O)c(O)cc2C1 (configuration not stated)
[14]
  Potency: 22.4 µM (active)
[15]
  Potency: inactive

## NC(CCP(=O)(O)O)C(=O)O (configuration not stated)
[14]
  Potency: inactive
[15]
  Potency: inactive
[7]
  Potency: inactive

## COc1ccc(C(=O)c2c(C)n(CCN3CCOCC3)c3cc(I)ccc23)cc1
[1]
  Potency: 14700 nM (active)
[2]
  Potency: inactive
[3]
  Potency: 16.5 µM (active)
[4]
  Potency: 9.27 µM (active)
[6]
  Potency: inactive

## NC(N)=NOCCC(N)C(=O)O (configuration not stated)
[14]
  Potency: inactive
[15]
  Potency: inactive
